# Compounds with a hit are over-represented: about 0.87% of the library has one in this group of screens.
# APE1 inh – inhibitors of human APE1 endonuclease; AID 2517; 0.35% of 350,000 active; Potency, µM (titrated, usually from 65.8 µM), for inactives: at the top dose activity change, negative = inhibition, usual class: inhibitors; recombinant APE1, TAMRA/BHQ-2 abasic DNA cleavage fluorescence; P27695;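 further: plate controls were vehicle for no effect and reference inhibitor for full effect; nearly all actives have a fitted effect of over 55% in size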
#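 Compound pre-exposure to 0.75 nM APE1, 15 min at ambient temperature. Reaction initiated with 50 nM TAMRA/BHQ-2 THF substrate, read immediately in kinetic mode, 525 nm excitation, 598 nm emission.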
# TDP1 block – blocks human tyrosyl-DNA phosphodiesterase 1 | Potency, µM (doses to about 130 µM), for inactives: at the highest dose activity change, negative = inhibition, actives largely listed as inhibitors | Q9NUW8 | 0.28% of 350,000 active | recombinant TDP1, AlphaScreen DNA substrate cleavage; further: nearly all actives have a fitted effect of over 40% in size
# Target sequence (Q9NUW8 whole entry, looked up): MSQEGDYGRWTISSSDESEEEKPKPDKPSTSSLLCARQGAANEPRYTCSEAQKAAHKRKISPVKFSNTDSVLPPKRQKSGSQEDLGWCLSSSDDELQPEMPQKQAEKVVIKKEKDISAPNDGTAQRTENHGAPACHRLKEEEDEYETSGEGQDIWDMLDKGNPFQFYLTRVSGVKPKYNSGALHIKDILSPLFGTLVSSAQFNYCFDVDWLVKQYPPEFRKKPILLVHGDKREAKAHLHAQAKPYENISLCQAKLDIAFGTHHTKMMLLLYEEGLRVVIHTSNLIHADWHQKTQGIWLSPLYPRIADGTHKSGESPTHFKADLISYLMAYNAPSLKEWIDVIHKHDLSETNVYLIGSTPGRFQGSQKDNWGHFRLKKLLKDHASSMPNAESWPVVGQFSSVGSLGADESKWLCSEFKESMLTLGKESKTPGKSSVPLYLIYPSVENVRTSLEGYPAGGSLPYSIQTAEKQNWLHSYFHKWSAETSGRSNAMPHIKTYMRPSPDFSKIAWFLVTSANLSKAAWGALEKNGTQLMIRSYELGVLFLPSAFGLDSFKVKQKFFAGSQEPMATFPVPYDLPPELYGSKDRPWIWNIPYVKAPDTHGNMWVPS
#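 AlphaScreen read-out: signal falls as enzyme removes the 3' tyrosine-FITC from a 5'-biotinylated DNA oligo (15 nM, 5 min, RT). Enzyme was E. coli-made recombinant Tdp1 at 1 nM, exposed to compound for 15 min beforehand; beads 10 ug/ml, 10 min.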
# RECQ1 helicase – RECQ1 (human) helicase inhibition. P46063. RECQ1 DNA unwinding, red fluorescence kinetic read. Potency, µM (titrated, usually from 57.3 µM), for inactives: at the highest dose activity, negative = inhibition, actives largely listed as inhibitors. 0.54% of 240,000 active;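 further: plate controls were vehicle for no effect and no enzyme for full effect; nearly all actives have a fitted effect of over 30% in size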
#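 RECQ1T1 50 nM; forked duplex (20 bp + 30-nt ss tails) 200 nM, ATP 2 mM final; pH 8.0, 2 mM MgCl2, 2.5 ug/ml poly(dI-dC); 15 min compound preincubation; discontinuous kinetic read over 2 h at RT.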
# BLM inh – inhibitors of human Bloom syndrome helicase BLM; P54132; Potency, µM (titrated, usually from 56.1 µM), without a hit: top-dose activity change, negative = inhibition, actives largely listed as inhibitors; 0.2% of 350,000 active; recombinant BLM DNA unwinding, fluorescence dequenching;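 further: plate controls were vehicle for no effect and no enzyme for full effect; nearly all actives have a fitted effect of over 35% in size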
# GCN5L2 inh – inhibitors of human GCN5L2 histone acetyltransferase; Q92830; GCN5L2 HAT assay, ThioGlo1 CoA-SH fluorescence; Potency, µM (highest dose often 58.9 µM), for the others: at the top dose activity change, negative = inhibition, most hits filed as inhibitors; 0.21% of 390,000 active; AID 504327
#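 Free CoA generated was detected with ThioGlo1 (50uM) fluorescence at Ex340nm/Em540nm, read immediately and after 20 min at room temperature. Enzyme, 20 nM in HEPES pH 7.5 buffer, saw compounds 15 min before adding 75uM H3(1-25) peptide and 70uM acetyl-CoA.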
# * marks the source's active call; other numbers are inactive results; i = inactive; ? = inconclusive; . = no result given; ! = not active in a repeat; [ ] = remark or other dose. The call rests on the fitted dose curve; in most records, active means well fitted curve in the direction sought with a large enough effect; inconclusive means small, poorly fitted or top-dose-only effect, or another doubt; inactive means no such curve, though single readings can be large; an effect the other way counts as inactive or inconclusive. Unless noted, on the % scale 0 is the no-effect control and ±100 the full control effect; potency means the concentration at half of the fitted maximal effect.
SMILES,APE1 inh,TDP1 block,RECQ1 helicase,BLM inh,GCN5L2 inh
CC[C@H](CC[C@@H](C)[C@H]1CC[C@H]2[C@@H]3CC=C4C[C@@H](O)CC[C@]4(C)[C@H]3CC[C@]12C)C(C)C,5%,.,.,.,.
CCCCC/C=C\C=C\[C@@H](O)CCCCCCCC(=O)O,20%,6%,-2%,4%,.
CCCCCCCCCCCCCCCC(=O)C1=C(O)C(CO)OC1=O (configuration not stated),?,21%,35µM*,.,11µM*
Oc1ccc(NCc2ccccc2OCc2ccccc2Cl)cc1,.,6%,.,-25%,-3%
O=C(NC1CC1)c1ccc(Cn2c(SCc3cccc(F)c3)nc3cccnc32)cc1,.,5%,.,5%,-9%
O=C(Cc1cccs1)OCC(=O)c1ccco1,28µM*,.,-21%,0%,-5%
C=Cc1c(C)c2cc3nc(cc4[nH]c(cc5nc(cc1[nH]2)C(C)=C5CCC(=O)OC)c(CCC(=O)O)c4C)[C@@]1(C)C3=CC=C(C(=O)OC)[C@H]1C(=O)OC,0%[21 µM],.,.,.,.
CCOC(=O)C(=CNc1cc(Cl)c(-c2ccco2)c(Cl)c1)C(=O)OCC,-2%,.,-13%,-12%,-15%
Cc1nc(SCC(=O)Nc2cc(C(N)=O)cc(C(N)=O)c2)c2c(C)c(C)sc2n1,7%,10µM*,-13%,1%,3%
COc1ccc2cc3cc(C(=O)NCc4ccco4)oc3nc2c1,?,50µM*,-16%,-15%,-4%[0.501 µM]
Cc1cccc(NC(=O)CSc2nc(-c3ccco3)nc3cc(=O)[nH]n23)c1,63%,45µM*,.,-5%,-12%
Nc1c(C(=O)O)sc2nc(-c3ccc(F)cc3)cc(-c3ccccc3)c12,-1%,1%,-3%,-1%,-11%
Cc1ccc(C(=O)Oc2ccc(C(=O)COC(=O)C3CC(=O)N(Cc4ccco4)C3)cc2)cc1 (configuration not stated),32µM*,?,-29%,-28%,-18%
O=C(CSc1nc2ccccc2c(=O)n1-c1ccccc1)NC(=O)CN1CCCC1=O,?,22µM*,i,-10%,2%
Cc1cc(C(=O)O)sc1C(N)C(=O)O (configuration not stated),-7%,2%,-3%,-3%,.
O=C(O)c1ccc(N2C(=O)/C(=C/C=C/c3ccccc3)SC2=S)cc1,3%,-4%,i,1%,-2%
Fc1ccc(NC(=S)Nc2cccc3cnccc23)cc1,-8%,1%,i,22µM*,0%
CC(=O)Nc1cccc(S(=O)(=O)N2CCCN(S(=O)(=O)c3ccc4c(c3)OCCO4)CC2)c1,.,1%,.,.,.
O=C(O)c1ccc(CSc2nnnn2-c2ccc(F)cc2)cc1,17%,.,.,-8%,-2%
O=C1NC(=O)/C(=C/c2ccc(-c3cccc([N+](=O)[O-])c3)o2)S1,13µM*,.,.,?,-14%
Cn1cc(/C=C2\SC(=S)N(NC(=O)c3ccccc3)C2=O)c2ccccc21,-4%,5%,32µM*,-8%,-1%
O=C(NCc1ccccc1)n1cc(P(=S)(c2ccccc2)c2ccccc2)c2ccccc21,.,0%,.,.,.
CCOC(=O)c1ccccc1NC(=O)COC(=O)CCC1CCCC1,-6%,50µM*,.,.,-1%
CCC1=C2CC[C@H]3C(=O)N(CC)C(=O)[C@H]3[C@H]2[C@@]2(C)C(=NCCc3c[nH]c4ccccc34)OC(=O)N2C1=O,-2%,6%,-2%,4%,.
CC(C)(C)n1ncc2c(=O)n(Cc3cccc(OC(F)F)c3)cnc21,-8%,.,.,.,.
SMILES,APE1 inh,TDP1 block,RECQ1 helicase,BLM inh,GCN5L2 inh
COc1cccc2c1-c1c(O)cccc1C2=O,3%,.,.,-7%,-24%
CSCCOC(=O)c1[nH]c2c(c1C)C(=O)CC(c1ccco1)C2 (configuration not stated),13µM*,13µM*,-21%,-29%,-24%
COc1cccc(/C=C(/C#N)c2ccc(F)cc2)c1OCc1cccc(C(=O)O)c1,1%,-3%,-4%,0%,-5%
CC12C=C(/C=C/C=C/c3ccco3)C(C)(C1)C(/C=C/c1ccco1)CC2=O (configuration not stated),?,2µM*,1.4µM*,-3%[12.4 µM],.
Cc1ccc2c(c1)C1CC(C)(O2)N(c2cccc(C(=O)NC3CCN(Cc4ccccc4)CC3)c2)C(=O)N1 (configuration not stated),24µM*,1%,.,1%,1%
Clc1ccc(Nc2nc(N3CCOCC3)nc(N3CCOCC3)n2)cc1Cl,-21%,-1%,.,0%,-12%
O=C(O)c1ccc(NC2=C/C(=N/S(=O)(=O)c3ccccc3)c3ccccc3C2=O)cc1,?,9%,-7%,14µM*,-11%
CC1=C(C#N)C(=O)N(C2CCS(=O)(=O)C2)C(=O)/C1=C\c1ccc(C)o1 (configuration not stated),18µM*,-10%,22µM*,?,?
CNc1ccc([N+](=O)[O-])cc1,25%,1%,11µM*,.,0%
O=c1nc2ccccc2c(NS(=O)(=O)c2ccc(Cl)cc2)n1-c1ccccc1,-2%,4%,-3%,-3%,3.2µM*
CCNc1nc(NCC)n2c(SCC(=O)Nc3ccccc3)nnc2n1,12%,5%,i,-6%,-5%
COc1ccc(-c2cc(C(F)(F)F)n3nc(C(=O)OC(C)C)cc3n2)cc1,.,-6%,.,1%,?
O=C(O)c1ccc(N2CCCCC2)cc1,11%,9%,-17%,-1%,2%
CCOc1ccc(NC(=S)Nc2ccc3nsnc3c2)cc1,6%,-3%,1%,4µM*,-19%
O=C(Nc1ccc2[nH]c(=S)sc2c1)c1ccccc1,2%,9%,i,-11%,1%
COC(=O)CC1=COC(O)C2C(CO)=CC[C@@H]12 (some centres not stated),1%[12.4 µM],3%[21 µM],-2%[11.5 µM],-1%[12.4 µM],.
C=CCOc1ccc(Br)cc1/C=C1/SC(=Nc2ccc(C(=O)O)cc2)NC1=O,1%,79µM*,i,-21%,-12%
COc1ccc(NC(=S)Nc2ccc3nsnc3c2)cc1,-1%,0%,14%,4µM*,-14%
COc1ccc(-c2csc(NC(=O)c3cc(-c4cccs4)nc4ccccc34)n2)c(OC)c1,0%,3%,-8%,-3%,-9%
N#Cc1c(-c2ccc(F)cc2)no[n+]1[O-],2%,.,.,.,.
COC(=O)c1c(C)oc2c1cc(NS(=O)(=O)c1c(C)cc(C)cc1C)c1ccccc12,.,.,.,-10%,0%
S=c1[nH]nc(Nc2cccc(Cl)c2)s1,5%,11%,-2%,4%,22µM*
Brc1ccc2c(c1)OCCOCCOc1cc(Br)ccc1OCCOCCOCCO2,0%,3%,-10%,16µM*,-7%
O=C1CCCC2=C1C1(CCSCC1)N=C(Nc1nc3ccccc3o1)N2,.,0%,.,.,.

# Bioassay records: PubChem, National Center for Advancing Translational Sciences (NCATS)
